For 93 compounds, inhibition results are on record in PubChem BioAssay AID2557 (NMMLSC, 2010).

Values joined by “and” are separate entries in the source; they are usually repeats but may differ in a detail not shown here. Equal entries are not always repeated. Out of some 330,000 compounds screened, about 650 (0.2%) were called active. Cut-off read from the data, not from the text of the source: active = inhibition above about 50%; inactive = the rest. Shown is part of a subset that was picked to be rich in actives. The source holds several records for some structures; these can differ, active in one and inactive in another.

Integrin alpha-4 (Homo sapiens), sequence (P13612 whole entry, looked up): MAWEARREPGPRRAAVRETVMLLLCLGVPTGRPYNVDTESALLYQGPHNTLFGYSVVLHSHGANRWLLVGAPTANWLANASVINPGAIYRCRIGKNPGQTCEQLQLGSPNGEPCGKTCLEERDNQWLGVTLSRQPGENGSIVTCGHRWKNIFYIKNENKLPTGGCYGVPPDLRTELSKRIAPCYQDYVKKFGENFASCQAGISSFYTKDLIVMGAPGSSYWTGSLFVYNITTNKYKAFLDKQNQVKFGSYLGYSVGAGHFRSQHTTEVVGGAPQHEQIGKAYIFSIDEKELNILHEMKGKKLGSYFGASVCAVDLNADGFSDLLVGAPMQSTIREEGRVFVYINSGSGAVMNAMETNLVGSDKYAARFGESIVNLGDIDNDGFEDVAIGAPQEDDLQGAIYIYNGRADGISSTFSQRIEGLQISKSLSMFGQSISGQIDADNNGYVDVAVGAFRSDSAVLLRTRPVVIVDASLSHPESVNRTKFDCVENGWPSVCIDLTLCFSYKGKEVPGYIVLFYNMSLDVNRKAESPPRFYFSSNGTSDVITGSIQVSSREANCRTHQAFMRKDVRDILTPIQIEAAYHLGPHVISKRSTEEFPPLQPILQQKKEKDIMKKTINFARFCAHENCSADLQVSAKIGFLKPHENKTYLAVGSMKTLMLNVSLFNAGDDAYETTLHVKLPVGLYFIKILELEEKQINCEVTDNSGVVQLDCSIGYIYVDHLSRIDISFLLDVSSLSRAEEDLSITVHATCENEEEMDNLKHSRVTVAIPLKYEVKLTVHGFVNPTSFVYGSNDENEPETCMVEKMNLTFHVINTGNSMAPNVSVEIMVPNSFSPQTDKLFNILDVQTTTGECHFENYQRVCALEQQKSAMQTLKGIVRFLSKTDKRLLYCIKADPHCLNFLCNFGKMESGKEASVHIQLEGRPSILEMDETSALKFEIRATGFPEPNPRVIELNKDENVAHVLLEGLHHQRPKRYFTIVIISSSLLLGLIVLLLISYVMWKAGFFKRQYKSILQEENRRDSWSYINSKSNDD

This assay has as its target Integrin alpha-4 (Homo sapiens) (UniProt P13612). Kind of assay: inhibition in human VLA-4 binding assay, primary screen, VLA-4 allosteric modulator project, MLPCN library, flow cytometry, VLA-4 expressing cells (AID 2557). As to conditions: ligand binding flow cytometry, stronger effect = higher value, about 7 µM as worked out from the volumes in the protocol. In general terms: A flow cytometer gives signals particle by particle.
Regarding `Nc1nc(SCC(=O)NNc2c(Cl)cc(Cl)cc2Cl)n[nH]1`, the inhibition – broadly, the change of the read-out against control, counted positive when it falls – is -17.3% (inactive).

For `CC(=O)n1cc([C@H]2C=C(C(=O)N3CCOCC3)O[C@@H](OCc3ccc(CO)cc3)C2)c2ccccc21`, the inhibition was -20.8% (inactive). Consider `CCOP(=O)(OCC)C(Nc1ccc([N+](=O)[O-])cc1)c1ccc(Cl)cc1` (stereo not drawn), for which the inhibition is -0.81% (inactive). With `O=C(COC(=O)c1ccc2ncsc2c1)Nc1ccc(Cl)cc1`, the inhibition was -15.8% (inactive). In the case of `O=C(Nc1cccc(-c2cccc(Cl)c2)c1)C1CCN(C2CCC2)CC1`, the inhibition is 3.72% (inactive).

With `CC(=O)NCC(=O)N(C)C(C(=O)Nc1ccc2c(c1)OCCO2)c1ccccc1` (stereo not drawn), the inhibition is 14.2% (inactive).

As for `Cc1cccc(CN2CCC(n3nccc3NC(=O)c3ccccc3C)CC2)n1`, the inhibition is -1.23% (inactive).

Turning to `Cc1cc(C)nc(SCc2nnc(SCC(=O)OC3CCCCC3)o2)n1`, the inhibition was -6.47% (inactive). For the compound `Cc1ccc(N(C(=O)CNC(=O)c2ccco2)C(C(=O)NC2CCCC2)c2ccncc2)cc1` (stereo not drawn), the inhibition is -11.3% (inactive). Consider `CC(C)(C)C(=O)Cn1c(NCCO)nc2ccccc21`, for which the inhibition was -16.2% (inactive). The figure for `CC(=NCc1ccc2c(c1)OCO2)C1=C(O)c2ccccc2C1=O` is 3.18% (inactive); for `Cc1cc(OCCN2CCCC2)cc(C(C)C)c1` it is -8.43% (inactive); for `COc1ccccc1N(C(=O)Cn1nnc2ccccc21)C(C(=O)NCc1ccco1)c1ccc(C)o1` (stereo not drawn) it is 14% (inactive). With `Cc1ccc2nc(SCc3cn4c(C)cc(C)nc4n3)[nH]c2c1`, the inhibition is 9.58% (inactive). Consider `CC(=O)N1CCc2cc(S(=O)(=O)Nc3ccccc3N3CCN(C)CC3)ccc21`, for which the inhibition was 54% (active). As to `CC(=O)NC12CC3CC(C1)CC(C(=O)N1CCN(C(=O)c4ccco4)CC1)(C3)C2`, the inhibition is 6.83% (inactive). For the compound `C=CC(COCc1ccccc1)N(CC(=O)OC)S(=O)(=O)c1cc(Br)ccc1OC` (stereo not drawn), the inhibition is 0.47% (inactive).

Regarding `O=C(Nc1nc(-c2ccco2)c(-c2ccco2)s1)c1ccco1`, the inhibition is -14.9% (inactive). In the case of `Cc1cc(C)cc(NC(=O)COC(=O)c2cc(C)oc2C)c1`, the inhibition was 3.64% (inactive). With `O=C(O)c1ccc(-n2cccc2)cc1O`, the inhibition was 7.46% (inactive). On to `CCNC(=S)NNC(=O)C1CCN(Cc2ccccc2)CC1`, for which the inhibition is 8.74% (inactive). Turning to `COC(=O)N/N=C/c1c[n+]([O-])c2ccccc2[n+]1[O-]`, the inhibition is 52.6% (active). The result for `COc1cccc(N2C(=O)CC(N3CCc4ccccc4C3)C2=O)c1` (stereo not drawn) reads -4.39% (inactive). The result for `Cc1cnc(NC(=O)C2CCCC2)s1` reads 92.5% (active); that for `Cc1ccccc1C(=O)Nc1cccc(-c2nnc(SCC(=O)O)n2C)c1`, 5.4% (inactive); that for `Cc1ccc(C2NC(=S)NC3=C2N2CCC3CC2)cc1` (stereo not drawn), 2.28% (inactive). Take `COc1ncnc2c1N=C1CC(C)(C)CC(N)=C1S2`: the inhibition is -11.6% (inactive). In the case of `Cc1cc(C(=O)OC(C)C(=O)Nc2cccc(S(=O)(=O)N3CCOCC3)c2)c(C)o1` (stereo not drawn), the inhibition was 5.58% (inactive). On to `O=C1NC2(CCCCC2)N=C1c1ccccc1`, for which the inhibition was 7.05% (inactive). The figure for `CCOC(=O)c1sc(NC(=O)CSc2nc(O)c(Cc3ccccc3)c(=O)[nH]2)nc1C` is 2.73% (inactive); for `COCC1CCCN(Cc2nc(-c3ccc4c(c3)OCO4)no2)C1` (stereo not drawn) it is 9.31% (inactive); for `Cn1c(=NC(=O)c2ccc3c(c2)OCCO3)sc2cc(S(C)(=O)=O)ccc21` it is 4.69% (inactive). The result for `Cc1ccnc(NC(=O)c2ccco2)n1` reads 63.2% (active). As to `C=CCSc1nnc2c(n1)-c1cccc3cccc-2c13`, the inhibition is -4.2% (inactive). On to `COc1ccccc1CNC(=O)c1ccc(Cl)c(S(=O)(=O)N2CCCC2)c1`, for which the inhibition was 4.64% (inactive).

Consider `Cc1cc(C)nc(/N=C2\NC(=O)CC(C(=O)O)N2c2ccc(Cl)cc2Cl)n1` (stereo not drawn), for which the inhibition was -2.34% (inactive). The result for `S=C(Nc1cccnc1)Nc1ccccn1` reads 52.3% (active); that for `CC1(C)Cc2cccc(OCC(=O)N3CCN(c4ccc([N+](=O)[O-])cc4)CC3)c2O1`, -21.6% (inactive); that for `O=C(Nc1ccccc1Cl)NC1(C(=O)N2CCOCC2)CCCCC1`, 10.7% (inactive). As to `CCc1ccc(NC(=O)Cn2nc(C)c([N+](=O)[O-])c2C)cc1`, the inhibition was -5.52% (inactive). Consider `O=C(CN1CCC(NC(=O)Nc2ccccc2)CC1)Nc1cccc([N+](=O)[O-])c1`, for which the inhibition was 50.6% (active).

With `CCc1c(O)nc(SCC(=O)Nc2ccccc2)n(C(C)CC)c1=O` (stereo not drawn), the inhibition was 9.62% (inactive). The figure for `C=C(C)CNC(=S)/N=c1\scc(C)n1CC` is 5.83% (inactive). Regarding `Cc1ccccc1CN1CCNC(=O)C1CC(=O)NCCC1=CCCCC1` (stereo not drawn), the inhibition is -8.93% (inactive). With `COc1cc(C(C(=O)NC2CCCC2)N(C(=O)c2ccco2)c2ccccc2C(C)=O)cc(OC)c1OC` (stereo not drawn), the inhibition is -1.99% (inactive). On to `CC(C)Cn1cnc2c1c(=O)n(CC(O)c1ccccc1)c(=O)n2CC(C)C` (stereo not drawn), for which the inhibition is -0.03% (inactive). As for `Cc1nn(CC(=O)Nc2ccc(C#N)cc2)c(C)c1[N+](=O)[O-]`, the inhibition is 56.9% (active). Consider `N#CC1(NC(=O)COc2ccc3oc4ccccc4c3c2)CCCCC1`, for which the inhibition was 17.8% (inactive). Take `COC(=O)c1ccc(CN(c2ccccc2OC)S(=O)(=O)c2cccs2)o1`: the inhibition was 12.4% (inactive). As for `CC1O[C@@H](OC2C(O)C(C)O[C@H](OC(=O)[C@]34CCC(C)(C)C[C@H]3C3=CCC5[C@@]6(C)CC(O)C(O[C@@H]7OC(CO)C(O)[C@@H](O)[C@@H]7O)[C@@](C)(C(=O)O)C6CC[C@@]5(C)[C@]3(CO)CC4)C2O[C@H]2OC(C)[C@@H](O[C@@H]3OCC(O[C@@H]4OC(CO)C(O)[C@H](O)C4O)[C@@H](O)[C@@H]3O)[C@H](O)C2O)C(O)C(O)C1O` (stereo partly drawn), the inhibition was -0.38% (inactive). Take `CCOC(=O)C1(CCOc2ccccc2)CCN(Cc2cc(OC)c(O)cc2Cl)CC1`: the inhibition was 7.42% (inactive). `COc1nc(OC)nc(N(C)CCO)n1`: the inhibition was 12.5% (inactive). Turning to `CC[C@@H]1CCCCc2ccccc2[C@@H](C(=O)C[C@H](O)CC(C)=O)OC1=O`, the inhibition was -25.7% (inactive).

Take `CC(=O)N1CCOc2ccc(S(=O)(=O)N3CCC(C(=O)Nc4ccccc4F)CC3)cc21`: the inhibition was 47.6% (inactive). The result for `Cc1cnc(NC(=O)c2ccccn2)s1` reads 11.4% (inactive); that for `O=c1[nH]nc(SCCS(=O)(=O)c2ccc(F)cc2)n1-c1ccccc1C(F)(F)F`, 3.05% (inactive); that for `CC(=O)NC12CC3CC(C1)CC(C(=O)N1CCN(S(=O)(=O)c4cccs4)CC1)(C3)C2`, 49.5% (active). In the case of `O=C(CN(C(=O)CNC(=O)c1cccs1)c1cccc(F)c1)NC1CCCCC1`, the inhibition was 5.25% (inactive).

As for `Cc1c(C=O)c2ccccn2c1C(=O)c1ccncc1`, the inhibition is 11.9% (inactive).

Regarding `COc1ccc(C(=O)Oc2ccc(-c3nnco3)cc2)cc1S(=O)(=O)N1CCOCC1`, the inhibition is -1.94% (inactive). Take `Cc1cccc2nc(CSc3nc4[nH]ncc4c(=O)n3-c3cccc(Cl)c3)cc(=O)n12`: the inhibition was 0.93% (inactive). In the case of `COc1ccc(OCC(=O)NNC(=O)C2CCC2)cc1`, the inhibition is 13.2% (inactive). For `CCOc1cc(C(=S)N2CCOCC2)ccc1OS(=O)(=O)c1ccc(Br)cc1`, the inhibition was 6.18% (inactive).

Turning to `CC1(C)SC2C(NC(=O)COc3ccccc3)C(=O)N2C1C(=O)O` (stereo not drawn), the inhibition was 5.73% (inactive) and 56.2% (active).

For `CCCC[C@@H]1CN=C(N)N1CCc1cc(C(F)(F)F)cc(C(F)(F)F)c1`, the inhibition is 8.42% (inactive). Take `Brc1cc(Br)c(Oc2cc(Br)c(Br)cc2Br)cc1Br`: the inhibition was 11.2% (inactive). With `Cc1nc2ccccc2c(=O)n1NC(=O)c1ccc(Cl)c([N+](=O)[O-])c1`, the inhibition was 8.96% (inactive).

As for `O=C(Nc1ccc(F)c(Cl)c1)C1CCN(S(=O)(=O)c2cccnc2)CC1`, the inhibition was 12.9% (inactive). Take `COc1cccc(N(C(=O)c2snc(C(N)=O)c2N)C(C(=O)NCC2CCCO2)c2c[nH]c3ccccc23)c1` (stereo not drawn): the inhibition was -8.82% (inactive). For the compound `O=C(c1cc2ccccc2o1)N1CCN(S(=O)(=O)c2ccc(Cl)s2)CC1`, the inhibition was 2.54% (inactive).

Regarding `CCOC(=O)NC(=O)CSc1nnc(SCCC(=O)O)s1`, the inhibition was -3.59% (inactive). As to `CCCCOc1ccc(N(CC(=O)NC(C)C)C(=O)CCC(=O)Nc2ccccn2)cc1`, the inhibition is 23.1% (inactive).

Regarding `CC/C(O)=C1\C(=O)CC(C)(C)CC1=NCCc1nc2ccccc2[nH]1`, the inhibition is 55.8% (active). In the case of `CC(C)(C)C1CCC(C(=O)Nc2cccnc2)CC1` (stereo not drawn), the inhibition was 13.3% (inactive). The figure for `CCOC(=O)c1ccc(N2C(=O)CC(N3CCN(C(=O)c4ccccc4)CC3)C2=O)cc1` (stereo not drawn) is 2.59% (inactive); for `O=C(COc1ccc(Cl)cc1)Nc1ccc2c(c1)OCO2` it is 14.3% (inactive). As to `Cc1ccc(SCC(=O)Nc2ncc(C)s2)cc1`, the inhibition is -0.13% (inactive). As for `COc1cccc(N2C(=O)CC(N3CCN(S(=O)(=O)c4ccccc4)CC3)C2=O)c1` (stereo not drawn), the inhibition is 12.7% (inactive).

For `Cc1noc(C)c1CSCC(=O)N(CCC(C)C)c1c(N)n(Cc2ccccc2)c(=O)[nH]c1=O`, the inhibition is -2.16% (inactive). In the case of `CCOc1cc(NC(=S)NCCCN(C)C)c(OCC)cc1NC(=O)C1CC1`, the inhibition is -0.39% (inactive). The figure for `COc1ccc(CCNC(=O)CCC(=O)NC2CCCCC2)cc1OC` is 4.77% (inactive); for `COc1ccc2c3c1O[C@H]1C[C@@H](O)C=C[C@@]31CCN(C)C2` it is 13.3% (inactive); for `FC(F)Oc1ccccc1NC(=S)Nc1cccc(Cl)c1Cl` it is 21.2% (inactive). As to `O=C(NCc1ccc2c(c1)OCO2)C12CC3CC(CC(C3)C1)C2`, the inhibition was 0.46% (inactive). As for `COc1ccccc1/C=C/C(=O)OCC(=O)NC1CCCCCC1`, the inhibition was 9.38% (inactive).

As to `O=C(O)CSCC(=O)Nc1ccc(C(F)(F)F)cc1`, the inhibition is 4.49% (inactive).

With `Cc1cc(N2CCCC2=O)cc(C)c1S(N)(=O)=O`, the inhibition was 14.9% (inactive). Consider `O=C(c1ccco1)N(Cc1nc2ccccc2c(=O)[nH]1)C1CCCC1`, for which the inhibition was -4.47% (inactive). Turning to `Cn1cc(CN2CCC(C(O)CCc3ccccc3)CC2)c(-c2ccccc2F)n1` (stereo not drawn), the inhibition was -11.7% (inactive). Regarding `NC(=O)c1ccsc1NC(=O)c1ccco1`, the inhibition was -45.2% (inactive).

`CCO[C@H]1OC(C(=O)NCc2ccccc2)=C[C@@H](c2coc3ccccc3c2=O)[C@@H]1CCCO`: the inhibition was -1.21% (inactive).

On to `CCN(CC(=O)Nc1c(F)cccc1F)C(=O)c1ccc(S(=O)(=O)N2CCCCC2)cc1`, for which the inhibition is -0.6% (inactive). Turning to `COC(=O)[C@@]12CCCN1[C@H](c1ccc(-c3ccc(F)cc3)c(OC)c1)[C@H]1C(=O)N(C)C(=O)[C@H]12`, the inhibition was 21.7% (inactive).
